A short description of assay [1]: A CellTox Green Cytotoxicity Assay to monitor cytotoxicity in HEK293 cells - 32 hour (AID 1224881). Further: nearly all actives have a fitted effect of over 40% in size. Further: potency means the concentration at half of the fitted maximal effect. The procedure, abridged:
(§1)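 Cells (HEK293, 600/well) and dye reagent are dispensed together. After 5 h at 37 C, 23 nL compound is pinned in. Plates stay at 37 C for 40 h with fluorescence read at 0h, 8h, 16h, 24h, 32h and 40h.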

Assay [2] in a line: A CellTox Green Cytotoxicity Assay to monitor cytotoxicity in HepG2 cells - 0 hour (AID 1224882). Further: nearly all actives have a fitted effect of over 35% in size. The method in brief: (§2)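 Cells and non-lytic dye reagent are dispensed together (600 HepG2 cells/well) and incubated 5 h before DMSO compound transfer. Kinetic fluorescence is then recorded in the same wells during 40 h at 37 C.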
A short description of assay [3]: A CellTox Green Cytotoxicity Assay to monitor cytotoxicity in HepG2 cells - 32 hour (AID 1224883). Further: nearly all actives have a fitted effect of over 50% in size. Further: potency means the concentration at half of the fitted maximal effect. The method in brief: as §2
Assay [4] can be described thus: A CellTox Green Cytotoxicity Assay to monitor cytotoxicity in HEK293 cells - 8 hour (AID 1224884). Further: nearly all actives have a fitted effect of over 35% in size. Further: potency means the concentration at half of the fitted maximal effect. The procedure, abridged: as §1
The nature of assay [5]: qHTS RealTime-Glo MT Cell Viability Assay in HepG2 cells - 16 hour (AID 1224885). Further: nearly all actives have a fitted effect of over 50% in size. Further: potency means the concentration at half of the fitted maximal effect. The procedure, abridged:
(§3)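 HepG2 cells were seeded at 600 cells/well together with NanoLuc luciferase and a cell-permeant prosubstrate, preincubated 5 h at 37 C/5% CO2, then pin-dosed with compounds in DMSO. Nonlytic luminescence from viable cells was read at each time point.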
Background: qHTS replaces the single test concentration by a dilution series.

A short description of assay [6]: qHTS RealTime-Glo MT Cell Viability Assay in HEK293 cells - 24 hour (AID 1224886). Further: nearly all actives have a fitted effect of over 50% in size. Further: potency means the concentration at half of the fitted maximal effect. The method in brief:
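HEK293 cells were seeded at 600 cells/well together with NanoLuc luciferase and cell-permeant prosubstrate, preincubated 5 h at 37 C/5% CO2, then given compound in DMSO by pintool. Luminescence from viable-cell prosubstrate reduction was read repeatedly over 40 h.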

A short description of assay [7]: qHTS RealTime-Glo MT Cell Viability Assay in HepG2 cells - 0 hour (AID 1224889). Further: nearly all actives have a fitted effect of over 50% in size. The method in brief: as §3
Assay [8] can be described thus: A CellTox Green Cytotoxicity Assay to monitor cytotoxicity in HepG2 cells - 8 hour (AID 1224890). Further: nearly all actives have a fitted effect of over 45% in size. Further: potency means the concentration at half of the fitted maximal effect. The method in brief: as §2
Assay [9] is described as follows: qHTS assay to identify small molecule antagonists of the estrogen receptor alpha (ER-alpha) signaling pathway using the BG1 cell line in the presence of 0.1 nM 17-beta-estradiol - cell viability counter screen (AID 1259241). Further: nearly all actives have a fitted effect of over 40% in size. The procedure, abridged:
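VM7Luc4E2 cells (endogenous full-length ER-alpha, 4xERE-luciferase), cultured 5 days in charcoal-stripped serum, exposed to compounds with 0.1 nM 17beta-estradiol (final) for 22 hr at 37C. Viability read in same wells as live-cell protease fluorescence after 30 min.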

Assay [10] can be described thus: qHTS assay to identify small molecule antagonists of the androgen receptor (AR) signaling pathway using the MDA cell line in the presence of 0.5 nM R1881 - cell viability counter screen (AID 1259242). Further: nearly all actives have a fitted effect of over 45% in size. The method in brief:
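Steps: plate MDA-kb2 cells, rest 5 hr at 37C without CO2; pin in compounds in DMSO; add R1881 to 0.5 nM final; incubate 16 hr; add CellTiter-Fluor, 30 min; read fluorescence.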

Assay [11] can be described thus: qHTS assay to identify small molecule HDAC inhibitors (AID 1259364).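 Further: wild-type HCT-116 cells with endogenous class I/II HDAC activity; top concentration of the series differs between compounds; nearly all actives have a fitted effect of over 45% in size.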 The procedure, abridged: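 Cells (HCT-116, wild type) are seeded at 1,500 per well, incubated overnight, treated with compound in DMSO for 2 hr, then developed with HDAC-Glo I/II reagent for 30 min at room temperature.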
The nature of assay [12]: qHTS assay to identify small molecule agonists of the sonic hedgehog signaling (Shh) pathway - cell viability counter screen (AID 1259366). Further: nearly all actives have a fitted effect of over 50% in size. Further: potency means the concentration at half of the fitted maximal effect. The method in brief:
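NIH/3T3-derived Gli1-Luc reporter cells, 2,000 per well, received compound after 4 h and were treated about 23 h at 37C. Viability measured in the same wells by CellTiter-Fluor fluorescence after 1 h.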

Assay [13] can be described thus: qHTS assay to identify small molecule antagonists of the sonic hedgehog signaling (Shh) pathway - cell viability counter screen (AID 1259367). Further: nearly all actives have a fitted effect of over 55% in size. Further: potency means the concentration at half of the fitted maximal effect. The method in brief:
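Cytotoxicity was assessed in parallel with Shh reporter activity by measuring live-cell protease fluorescence (CellTiter-Fluor) in NIH/3T3 cells stably carrying Gli1-Luc, treated with compound under conditioned medium stimulation for 23 hr plus 1 hr reagent incubation.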

The nature of assay [14]: qHTS assay to identify small molecule agonists of the sonic hedgehog signaling (Shh) pathway (AID 1259368; calls by dose curve;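 further: NIH/3T3-derived 3T3Gli1-Luc cells carrying a stable Gli1-driven firefly luciferase reporter; series mostly up to about 92 µM; nearly all actives have a fitted effect of over 15% in size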). The procedure, abridged:
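Cells of a mouse NIH/3T3 clone stably expressing luciferase under the Gli1 transcriptional response element are exposed to test chemicals for 24 hr at 37 C. Pathway activation is detected as a rise in luminescence.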

A short description of assay [15]: qHTS RealTime-Glo MT Cell Viability Assay in HEK293 cells - 8 hour (AID 1224887). Further: nearly all actives have a fitted effect of over 50% in size. Further: potency means the concentration at half of the fitted maximal effect. The procedure, abridged:
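Real-time viability in HEK293: signal arises when living cells convert a prosubstrate for NanoLuc in the medium, so luminescence tracks viable cell number. Compound (23 nL, DMSO) added 5 h post-seeding; kinetic reads at 0–40 h, 37 C.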

Assay [16] addresses Estrogen receptor (Homo sapiens) (UniProt P03372). Put plainly: qHTS assay to identify small molecule antagonists of the estrogen receptor alpha (ER-alpha) signaling pathway using the BG1 cell line in the presence of 0.1 nM 17-beta-estradiol (AID 1259244). Further: nearly all actives have a fitted effect of over 50% in size. Further: potency means the concentration at half of the fitted maximal effect. The procedure, abridged: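 Antagonist mode: compounds in DMSO are pinned onto VM7Luc4E2 reporter cells, 0.1 nM final 17beta-estradiol is added, and after 22 h at 37C luciferase luminescence is measured with ONE-Glo.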

A short description of assay [17]: qHTS assay to identify small molecule phospholipidosis (PLD) inducers (AID 1259344; active means well fitted curve in the direction sought with a large enough effect; an effect the other way counts as inactive or inconclusive). The procedure, abridged:
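Cells (HepG2, 900 per well) attach for 4 h, receive LipidTOX Red and compound together, incubate 24 h at 37 C, are fixed 30 min with paraformaldehyde/Hoechst, then imaged at one site per well.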

Assay [18] can be described thus: qHTS assay to identify small molecule HDAC inhibitors - cell viability counter screen (AID 1259365). The procedure, abridged:
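Wild-type HCT-116 cells, 1,500/well, cultured overnight, then compound-treated 2 h at 37 C. Viability measured as ATP luminescence with CellTiter-Glo after 30 min at room temperature.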

Assay [19] in a line: A CellTox Green Cytotoxicity Assay to monitor cytotoxicity in HEK293 cells - 16 hour (AID 1224888). Further: nearly all actives have a fitted effect of over 35% in size. The method in brief:
as §1

Several values for one entry are separate records, joined by “and”; a condition that tells them apart may be missing. Equal values may be shown once. Inconclusive results are not listed. Activity calls are given as the source filed them. Unless noted, the call rests on the fitted dose curve; in most records, active means well fitted curve in the direction sought with a large enough effect in the repeat runs; inconclusive means weak or mixed curves; inactive means no such curve, though single readings can be large; an effect the other way counts as inactive or inconclusive.

Sequence of Estrogen receptor (Homo sapiens) (P03372 whole entry, looked up): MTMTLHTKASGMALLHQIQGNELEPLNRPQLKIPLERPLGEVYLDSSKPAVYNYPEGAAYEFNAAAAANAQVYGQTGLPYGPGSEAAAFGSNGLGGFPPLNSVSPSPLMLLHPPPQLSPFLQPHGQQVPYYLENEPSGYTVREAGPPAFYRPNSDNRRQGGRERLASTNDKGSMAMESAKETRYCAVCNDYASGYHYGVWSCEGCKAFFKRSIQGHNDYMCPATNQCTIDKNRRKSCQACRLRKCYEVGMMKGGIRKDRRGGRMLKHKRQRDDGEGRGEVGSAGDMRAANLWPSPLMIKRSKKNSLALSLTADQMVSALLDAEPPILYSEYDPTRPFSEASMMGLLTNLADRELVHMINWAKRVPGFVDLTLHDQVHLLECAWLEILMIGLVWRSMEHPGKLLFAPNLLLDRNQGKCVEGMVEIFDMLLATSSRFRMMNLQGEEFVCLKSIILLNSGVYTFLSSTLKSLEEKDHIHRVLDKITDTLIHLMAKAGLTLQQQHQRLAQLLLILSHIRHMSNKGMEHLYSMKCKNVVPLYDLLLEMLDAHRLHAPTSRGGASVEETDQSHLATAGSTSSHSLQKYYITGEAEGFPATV

With `C=CCOC(=O)C(C)(C)OC(=O)c1cc(-n2c(=O)cc(C(F)(F)F)n(C)c2=O)ccc1Cl`, the Potency entry in [1], in assay [2], in assay [3], in assay [4], in [5] and in assay [8] was “inactive” each time. Also, the Potency entry in assay [9], in assay [10], in [11], in [12], in assay [13] and in assay [14] was “inactive” in each case. Moreover, in assay [6], the Potency is 19.1 µM (active). For the same molecule, in assay [7], the result was inactive.

Regarding `CN[C@@H](C)[C@H](O)c1ccccc1`, the Potency result in assay [1], in assay [2], in assay [3], in assay [4], in assay [5] and in assay [6] was “inactive” in each case. Besides, the Potency result in [15], in [8], in assay [9], in assay [10], in [16] and in assay [11] was “inactive” throughout. Moreover, the Potency entry in [18], in assay [12], in assay [13] and in assay [14] was “inactive” in each case. In addition, the result in [7] and in [17] was inactive.

As to `CCCCCCCCn1sccc1=O`, the Potency in assay [1] is 55.1 µM (active) and 25.7 µM (active); in assay [3], 43.7 µM (active) and 22.9 µM (active); in assay [4] it was 36.3 µM (active); in assay [5] it was 43.7 µM (active) and 16.2 µM (active); in assay [6], 12.3 µM (active) and 12.9 µM (active); in [15], 39 µM (active) and 40.8 µM (active). Besides, the Potency in assay [8] is 25.7 µM (active); in assay [16] it was 30.7 µM (active); in assay [12], 4.34 µM (active) and 3.21 µM (active); in [13], 4.34 µM (active). For the same molecule, the Potency entry in assay [2], in [11], in assay [18] and in [14] was “inactive” each time. Further, in [7], the result was inactive.

With `O=C(O)C(O)C(O)C(=O)O` (stereo unspecified), the Potency result in assay [1], in assay [2], in [3], in [4], in assay [5] and in assay [6] was “inactive” each time. Also, the Potency result in assay [15], in [8], in assay [9], in [10], in assay [16] and in [11] was “inactive” each time. In addition, the Potency entry in assay [12], in assay [13] and in assay [14] was “inactive” in each case. The molecule was classed as inactive in [7].

As to `O=C1c2ccccc2C(=O)N1SC(Cl)(Cl)Cl`, the Potency is 21.6 µM (active) and 8.71 µM (active) in assay [1]; 24.2 µM (active) and 12.3 µM (active) in [3]; 19.5 µM (active) in assay [5]; 5.42 µM (active) and 6.16 µM (active) in assay [6]; 12 µM (active) and 9.69 µM (active) in assay [12]; 9.55 µM (active) and 17.2 µM (active) in assay [13]. In addition, the Potency entry in assay [2], in assay [4], in assay [19], in assay [8], in assay [9] and in [11] was “inactive” in each case. The Potency result in [18] and in assay [14] was “inactive” in each case. Moreover, the molecule was called inactive in [7].

For the molecule `O=C(O)C(F)(F)C(F)(F)C(F)(F)C(F)(F)C(F)(F)F`, the Potency entry in assay [1], in [2], in assay [3], in assay [4], in assay [5] and in [6] was “inactive” each time. Further, the Potency result in [15], in [8], in [9], in assay [10], in assay [16] and in assay [11] was “inactive” throughout. Further, the Potency result in assay [18], in assay [12], in assay [13] and in assay [14] was “inactive” in each case. Moreover, the outcome in assay [7] was inactive.

As to `CCCN(CCC)c1c([N+](=O)[O-])cc(C(C)C)cc1[N+](=O)[O-]`, the Potency result in [1], in [2], in [3], in [4], in assay [5] and in assay [6] was “inactive” throughout. Moreover, the Potency result in assay [15], in [8], in [9], in assay [10], in assay [16] and in assay [11] was “inactive” in each case. The Potency result in [12], in assay [13] and in [14] was “inactive” each time. In addition, in [7], the call was inactive.

Values taken from PubChem BioAssay (Tox21).
